Source: PubChem BioAssay
A number with no mark means an inactive call. How the calls were made is not given here.

Target: Pantothenate synthetase (Mycobacterium tuberculosis (strain ATCC 25618 / H37Rv)) (UniProt P9WIL5)
Assay: Recombinant Mtb pantothenate synthetase (PanC) inhibitors, coupled enzyme, confirmatory (AID 375);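 further: 0% = full reaction with vehicle and 100% = no enzyme background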
Details: coupled enzyme assay; at 10 µM, stronger effect = higher value

Pantothenate synthetase (Mycobacterium tuberculosis (strain ATCC 25618 / H37Rv)), sequence (P9WIL5 whole entry, looked up): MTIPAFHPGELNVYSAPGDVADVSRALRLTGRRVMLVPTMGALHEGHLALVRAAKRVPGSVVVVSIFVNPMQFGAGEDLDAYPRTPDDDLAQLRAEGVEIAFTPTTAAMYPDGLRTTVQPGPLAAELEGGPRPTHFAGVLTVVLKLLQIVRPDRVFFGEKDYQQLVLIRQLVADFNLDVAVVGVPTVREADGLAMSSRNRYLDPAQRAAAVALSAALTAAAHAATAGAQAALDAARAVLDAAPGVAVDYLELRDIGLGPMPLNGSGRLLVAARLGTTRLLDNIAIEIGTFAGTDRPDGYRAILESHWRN

| Compound | inhibition |
| --- | --- |
| COC(=O)CN(c1nc(C)c(Cl)c(OC)n1)S(=O)(=O)c1ccc(C)cc1 | 0% |
| COC(=O)n1c(=S)oc2cc(Cl)ccc21 | 0% |
| O=C(OCCN1C(=O)c2ccccc2C1=O)c1ccc(S(=O)(=O)N2CCCCCC2)cc1 | 0% |
| O=C(Nc1ccccc1-c1nc2ccccc2o1)c1ccc2c(c1)OCCO2 | 5% |
| CCOC(=O)c1ccccc1NC(=O)CSc1nnc(COc2ccccc2C)n1C | 2% |
| Cc1ccc(Nc2nnns2)cc1C | 4% |
| Cn1c(=O)c(=O)n(C)c2cc(S(=O)(=O)Nc3ccc4c(c3)OCCO4)ccc21 | 6% |
| Cc1cccc(N2CCN(Cc3c(C)n(C)n(-c4ccccc4)c3=O)CC2)c1C | 0% |
| COC(=O)C1=C(C)Nc2nnnn2C1c1cccs1 (stereo unspecified) | 8% |
| Nc1nonc1C(=O)NCCNCc1cc(Br)ccc1OCc1ccccc1F | 0% |
| Cc1ccc(CNC(=O)C2CCCN(S(=O)(=O)c3cccnc3)C2)cc1 (stereo unspecified) | 0% |
| CCOc1ccc2cc(C#N)c(SCC(=O)N3CCOCC3)nc2c1 | 0% |
| CCCCOCP(=O)(CCCC)COCCCC | 1% |
| O=C(CCC(=O)N(c1cccc(F)c1)C(C(=O)NC1CCCC1)c1ccncc1)Nc1cccnc1 (stereo unspecified) | 0% |
| O=C(CN1C(=O)CSC1=O)N1CCc2ccccc2C1 | 3% |
| CC1(C)Cc2c(sc3ncnc(N)c23)CO1 | 14% |
